From PubChem BioAssay (Tox21)
Where “and” joins values, the source holds several entries; their conditions need not be identical. Equal entries are not always repeated. Results filed as inconclusive are left out. A structure can be active in one record and inactive in another. Calls of active or inactive are those of the source. Unless noted, calls follow the shape of the dose curve; as a rule, active = well fitted curve in the direction sought with a large enough effect in the repeat runs; inconclusive = weak or mixed curves; inactive = no such curve, though single readings can be large; an effect the other way counts as inactive or inconclusive.

Experiments:
[1] = qHTS assay to test for compound auto fluorescence at 535 nm (green) in HEK293 cells (AID 720680)
[2] = qHTS assay to test for compound auto fluorescence at 460 nm (blue) in HEK293 cell free culture (AID 720681)
Procedure, shortened: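 Compounds were added to cell-free DMEM with 10% FBS and fluorescence read directly. The blue channel used 405 nm excitation and 460 nm emission, with triamterene as the reference fluorophore.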

[3] = qHTS assay to test for compound auto fluorescence at 535 nm (green) in HEK293 cell free culture (AID 720682)
Procedure, shortened: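 Cell-free medium (DMEM, 10% FBS) receives compound or DMSO by pintool. Plate read directly at Ex 485/Em 535 nm. Signal converted to fluorescein equivalency.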

[4] = qHTS assay to test for compound auto fluorescence at 590 nm (red) in HEK293 cell free culture (AID 720683)
Procedure, shortened: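 Cell-free wells of DMEM with 10% FBS received compound, and intrinsic fluorescence was read at excitation/emission 540/590 nm. Values expressed as equivalence to Rose Bengal sodium.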

[5] = qHTS assay to test for compound auto fluorescence at 590 nm (red) in HepG2 cell free culture (AID 720684)
Procedure, shortened: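 Rose Bengal sodium served as the reference for red signal. Test compounds were dispensed into serum-containing MEM (10% FBS) without cells, and plates were read at 540/590 nm.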

[6] = qHTS assay to test for compound auto fluorescence at 460 nm (blue) in HepG2 cell free culture (AID 720685)
Procedure, shortened: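 Cell-free plates of MEM plus 10% FBS received 23 nL compound or DMSO vehicle; blue-channel (405/460 nm) intensity scored against triamterene as reference fluorophore.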

[7] = qHTS assay to test for compound auto fluorescence at 535 nm (green) in HepG2 cell free culture (AID 720686)
[8] = qHTS assay to test for compound auto fluorescence at 460 nm (blue) in HepG2 cells (AID 720687)
Procedure, shortened: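 HepG2 cells in MEM with 10% FBS, attached overnight at 37 C, were exposed to compound or DMSO for 1 hr at 37 C, 5% CO2. Blue fluorescence was read at 405/460 nm, with triamterene as reference fluorophore.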

[9] = molecular target: Glucocorticoid receptor (Homo sapiens) (UniProt P04150); assay: qHTS assay to identify small molecule agonists of the glucocorticoid receptor (GR) signaling pathway (AID 720691; active = well fitted activation curve with a large enough effect in the signal ratio in the repeat runs, not every such curve was filed as active; the % refers to the signal ratio); conditions: GR-bla HeLa, beta-lactamase reporter ratio, 18 h; activation: at 62.4 µM (top of the series)
Procedure, shortened: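 Measures GR pathway activation through a GRE-beta-lactamase reporter stably integrated in HeLa cells, with 18 h compound treatment at 37 C and fluorescence detection using a FRET substrate.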

[10] = qHTS assay to identify small molecule antagonists of the glucocorticoid receptor (GR) signaling pathway - cell viability counter screen (AID 720693); also: nearly all actives have a fitted effect of over 55% in size
[11] = qHTS assay for identifying genotoxic compounds that show differential cytotoxicity against isogenic chicken DT40 cell lines with known DNA damage response pathways - wild type cell line (AID 743012); also: nearly all actives have a fitted effect of over 60% in size; also: potency is read from the fitted curve at half-maximal effect
Procedure, shortened: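 Endpoint: CellTiter-Glo luminescence, 30 min RT. Cells: wild type DT40, 300/well. Exposure: compounds in DMSO, 40 h, 37 C/5% CO2, after ~0.5 h pre-incubation.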

[12] = qHTS assay for identifying genotoxic compounds that show differential cytotoxicity against isogenic chicken DT40 cell lines with known DNA damage response pathways - Rad54/Ku70 mutant cell line (AID 743015); also: nearly all actives have a fitted effect of over 60% in size; also: potency is read from the fitted curve at half-maximal effect
[13] = qHTS assay to identify small molecule antagonists of the androgen receptor (AR) signaling pathway - cell viability counter screen (AID 743033; also: nearly all actives have a fitted effect of over 45% in size)
[14] = qHTS assay to identify small molecule antagonists of the androgen receptor (AR) signaling pathway using the MDA cell line - cell viability counter screen (AID 743041; also: nearly all actives have a fitted effect of over 45% in size)
Procedure, shortened: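 Cytotoxicity counter screen: MDA-kb2 AR-luc cells, compound + R1881, 16 h, 37C, 0% CO2; CellTiter-Fluor added at 15.5 h, fluorescence read after 30 min.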

[15] = qHTS assay for identifying genotoxic compounds that show differential cytotoxicity against isogenic chicken DT40 cell lines with known DNA damage response pathways - Rev3 mutant cell line (AID 743014); also: nearly all actives have a fitted effect of over 55% in size; also: potency is read from the fitted curve at half-maximal effect
[16] = molecular target: Androgen receptor (Homo sapiens) (UniProt P10275); assay: qHTS assay to identify small molecule antagonists of the androgen receptor (AR) signaling pathway (AID 743035; active = well fitted inhibition curve with a large enough effect in the signal ratio in the repeat runs, not every such curve was filed as active; the % refers to the signal ratio)
Procedure, shortened: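 R1881 agonist challenge of a HEK293 UAS-beta-lactamase AR reporter line in the presence of compound (16 h, 37C); signal taken as FRET fluorescence after 2 h with LiveBLAzer B/G substrate at room temperature.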

[17] = molecular target: Androgen receptor (Homo sapiens) (UniProt P10275); assay: qHTS assay to identify small molecule agonists of the androgen receptor (AR) signaling pathway (AID 743036; active = well fitted activation curve with a large enough effect in the signal ratio in the repeat runs, with a control signal flat, not every such curve was filed as active; the % refers to the signal ratio; also: potency is read from the fitted curve at half-maximal effect)
Procedure, shortened: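 AR-bla HEK293 cells, 2,000/well; 4 h preincubation 37C/5% CO2; compound (DMSO) 16 h at 37C; LiveBLAzer B/G FRET substrate 2 h RT; fluorescence intensity read-out.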

[18] = molecular target: Androgen receptor (Homo sapiens) (UniProt P10275); assay: qHTS assay to identify small molecule agonists of the androgen receptor (AR) signaling pathway using the MDA cell line (AID 743040; also: nearly all actives have a fitted effect of over 20% in size; also: potency is read from the fitted curve at half-maximal effect)
Procedure, shortened: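 Luciferase read-out, ONE-Glo, 30 min RT. Cells: MDA-kb2 AR-luc, MMTV promoter with AR and GR response elements. Compound exposure 16 h, 37C, 0% CO2, after 5 h pre-incubation. qHTS agonist mode.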

[19] = molecular target: Androgen receptor (Homo sapiens) (UniProt P10275); assay: qHTS assay to identify small molecule antagonists of the androgen receptor (AR) signaling pathway using the MDA cell line (AID 743042; also: nearly all actives have a fitted effect of over 55% in size)
Procedure, shortened: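 MDA-kb2 breast carcinoma cells carrying MMTV-luciferase (AR/GR responsive) were co-treated with compounds and the agonist R1881 for 16 h at 37C. Inhibition read as ONE-Glo luminescence; CellTiter-Fluor fluorescence measured in parallel for cytotoxicity.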

[20] = molecular target: Glucocorticoid receptor (Homo sapiens) (UniProt P04150); assay: qHTS assay to identify small molecule antagonists of the glucocorticoid receptor (GR) signaling pathway (AID 720692; active = well fitted inhibition curve with a large enough effect in the signal ratio in the repeat runs, not every such curve was filed as active; the % refers to the signal ratio)
Procedure, shortened: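 Tox21 10K library screened in concentration-response for blockade of dexamethasone (5 nM final)-induced GRE-bla reporter activity in HeLa cells; 18 h treatment, fluorescence read.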

Measured: Potency

Sequence of Androgen receptor (Homo sapiens) (P10275 whole entry, looked up): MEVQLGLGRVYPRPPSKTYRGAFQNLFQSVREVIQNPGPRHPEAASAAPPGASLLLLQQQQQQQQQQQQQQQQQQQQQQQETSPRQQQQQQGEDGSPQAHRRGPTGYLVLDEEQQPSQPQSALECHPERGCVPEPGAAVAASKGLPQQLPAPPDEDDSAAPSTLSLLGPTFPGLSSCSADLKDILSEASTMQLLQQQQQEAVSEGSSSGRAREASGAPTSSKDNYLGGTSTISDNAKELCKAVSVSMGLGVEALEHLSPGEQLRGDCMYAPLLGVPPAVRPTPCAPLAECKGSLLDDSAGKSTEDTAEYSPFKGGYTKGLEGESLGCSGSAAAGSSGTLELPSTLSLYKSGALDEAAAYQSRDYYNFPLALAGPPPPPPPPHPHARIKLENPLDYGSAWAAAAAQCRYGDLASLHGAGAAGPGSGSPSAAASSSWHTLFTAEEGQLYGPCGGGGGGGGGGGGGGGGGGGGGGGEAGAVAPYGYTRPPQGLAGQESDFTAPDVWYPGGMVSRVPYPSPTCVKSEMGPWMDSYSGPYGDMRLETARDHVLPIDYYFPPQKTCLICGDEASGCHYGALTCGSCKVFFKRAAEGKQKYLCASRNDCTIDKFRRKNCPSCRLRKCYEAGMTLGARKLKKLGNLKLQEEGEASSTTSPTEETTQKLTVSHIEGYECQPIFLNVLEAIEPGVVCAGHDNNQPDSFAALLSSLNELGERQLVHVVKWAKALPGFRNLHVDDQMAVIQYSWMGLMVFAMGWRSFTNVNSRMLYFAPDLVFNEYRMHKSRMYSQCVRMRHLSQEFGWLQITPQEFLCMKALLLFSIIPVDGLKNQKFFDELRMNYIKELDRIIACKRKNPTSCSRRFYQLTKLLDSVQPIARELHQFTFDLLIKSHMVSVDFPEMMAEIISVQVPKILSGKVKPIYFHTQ
Sequence of Glucocorticoid receptor (Homo sapiens) (P04150 whole entry, looked up): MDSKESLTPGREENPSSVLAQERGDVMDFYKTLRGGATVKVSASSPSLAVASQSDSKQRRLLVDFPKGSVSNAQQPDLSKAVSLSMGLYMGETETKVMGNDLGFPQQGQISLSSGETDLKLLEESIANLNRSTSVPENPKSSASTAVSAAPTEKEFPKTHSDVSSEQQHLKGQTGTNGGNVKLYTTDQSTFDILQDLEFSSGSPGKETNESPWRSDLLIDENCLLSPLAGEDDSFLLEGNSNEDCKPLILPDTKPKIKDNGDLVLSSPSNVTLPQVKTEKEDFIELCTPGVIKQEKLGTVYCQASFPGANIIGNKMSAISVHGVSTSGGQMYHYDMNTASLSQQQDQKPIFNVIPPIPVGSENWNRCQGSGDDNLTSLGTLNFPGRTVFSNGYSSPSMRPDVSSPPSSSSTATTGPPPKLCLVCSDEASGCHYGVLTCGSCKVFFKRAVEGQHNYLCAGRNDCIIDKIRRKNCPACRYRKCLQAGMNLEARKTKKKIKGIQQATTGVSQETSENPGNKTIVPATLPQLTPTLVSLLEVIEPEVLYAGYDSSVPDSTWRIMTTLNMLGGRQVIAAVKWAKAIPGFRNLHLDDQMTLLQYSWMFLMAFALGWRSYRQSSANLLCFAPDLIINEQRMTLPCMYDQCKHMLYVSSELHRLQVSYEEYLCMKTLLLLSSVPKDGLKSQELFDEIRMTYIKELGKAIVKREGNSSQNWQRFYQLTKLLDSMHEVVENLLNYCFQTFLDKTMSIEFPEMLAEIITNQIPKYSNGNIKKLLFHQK

CCCSc1ccc2nc(NC(=O)OC)[nH]c2c1
active: [11] 227 nM and 1.09 µM | [12] 452 nM and 1.09 µM
not listed: [15] | [16] | [17] | [18] | [19] | [20]
inactive: all other assays above

CC1CCC(C(C)C)C(O)C1 (stereo not drawn)
not listed: [9] | [20]
inactive: all other assays above

OCc1cccnc1
not listed: [9] | [16] | [17] | [18] | [19] | [20]
inactive: all other assays above

CCN(CC)c1ccc(C(=O)c2ccccc2C(=O)O)c(O)c1
not listed: [11] | [16] | [17] | [18] | [19]
inactive: all other assays above

O=[N+]([O-])c1ccc(/C=C/c2ccc([N+](=O)[O-])cc2S(=O)(=O)O)c(S(=O)(=O)O)c1
not listed: [15] | [16] | [17] | [18] | [19]
inactive: all other assays above

CCCCCCCCCCCCc1ccccc1
not listed: [9] | [16] | [17] | [18] | [19] | [20]
inactive: all other assays above

O=S(=O)(O)c1ccc2ccccc2c1
inactive and 54.6 µM (active): [11] | [12]
inactive and 43.4 µM (active): [15]
not listed: [9] | [16] | [17] | [18] | [19] | [20]
inactive: all other assays above

C[Si](O[Si](C)(C)C)O[Si](C)(C)C
not listed: [1]
inactive: all other assays above

O=C(O)c1cc(O)c(O)c(O)c1
active: [11] 26.6 µM and 30.9 µM | [15] 26.6 µM and 24.6 µM | [12] 27.6 µM
not listed: [1] | [16] | [17] | [18] | [19] | [20]
inactive: all other assays above

CCCC(C)=O
not listed: [1] | [16] | [17] | [18] | [19]
inactive: all other assays above

C[C@H]1C[C@@H]2[C@H]([C@@H](O)C[C@@]3(C)[C@H]2CC[C@]3(O)C(=O)CO)[C@@]2(C)C=CC(=O)C=C12
active: [17] 32.3 nM and 49 nM | [18] 50.7 nM and 38.6 nM
not listed: [1] | [9] | [16] | [20]
inactive: all other assays above

Cc1cccc(O)c1
not listed: [1] | [15] | [16] | [17] | [18] | [19]
inactive: all other assays above

CCc1ccc(CCOc2ccc(CC3SC(=O)NC3=O)cc2)nc1 (stereo not drawn)
active: [12] 11.9 µM and 61.1 µM
inactive and 68.6 µM (active): [11]
not listed: [1] | [15] | [16] | [17] | [18] | [19] | [20]
inactive: all other assays above

COc1ccc(NC(C)=O)cc1N
not listed: [1] | [15] | [16] | [17] | [18] | [19]
inactive: all other assays above

CCCCCOC(C)=O
inactive and 68.6 µM (active): [15]
not listed: [1] | [16] | [17] | [18] | [19]
inactive: all other assays above

CC(C)c1ccc(S(=O)(=O)O)cc1
not listed: [1] | [9] | [16] | [17] | [18] | [19] | [20]
inactive: all other assays above

O=C(O)c1ccc(C(=O)O)cc1
not listed: [1] | [15] | [16] | [17] | [18] | [19]
inactive: all other assays above

CCC(O)OCCCOC (stereo not drawn)
not listed: [1] | [16] | [17] | [18] | [19]
inactive: all other assays above

CC1=C(C)S(=O)(=O)CCS1(=O)=O
active: [12] 60 µM and 61.1 µM
not listed: [1] | [11] | [15] | [19]
inactive: all other assays above

OCCOCCOCCO
not listed: [1] | [15]
inactive: all other assays above

CC(=O)c1ccccc1
not listed: [1] | [9] | [16] | [17] | [18] | [19] | [20]
inactive: all other assays above

CCCCC(CC)CO (stereo not drawn)
not listed: [1] | [16] | [17] | [18] | [19]
inactive: all other assays above
